Inconclusive results are not listed. Calls of active or inactive are those of the source. The call rests on the fitted dose curve; in most records, active means well fitted curve in the direction sought with a large enough effect in the repeat runs; inconclusive means weak or mixed curves; inactive means no such curve, though single readings can be large; an effect the other way counts as inactive or inconclusive.
What was measured:
[1] = A CellTox Green Cytotoxicity Assay to monitor cytotoxicity in HepG2 cells - 0 hour (AID 1224882); further: nearly all actives have a fitted effect of over 35% in size
Summary of the method: (§1)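 HepG2 cells, 600/well, preincubated 5 h with CellTox Green dye, then exposed to Tox21 compounds in DMSO at 37 C for up to 40 h. Dead-cell DNA fluorescence read at the indicated time point.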

[2] = A CellTox Green Cytotoxicity Assay to monitor cytotoxicity in HEK293 cells - 8 hour (AID 1224884); further: nearly all actives have a fitted effect of over 35% in size; further: potency means the concentration at half of the fitted maximal effect
Summary of the method: (§2)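 HEK293 cells, 600/well, were preincubated 5 hours and then exposed to compounds at 37 C for up to 40 hours. A cell-impermeant cyanine dye staining dead-cell DNA was read by fluorescence at 0, 8, 16, 24, 32 and 40 h time points.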

[3] = qHTS RealTime-Glo MT Cell Viability Assay in HepG2 cells - 16 hour (AID 1224885); further: nearly all actives have a fitted effect of over 50% in size; further: potency means the concentration at half of the fitted maximal effect
Summary of the method: (§3)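 HepG2 cells were seeded at 600 cells/well together with NanoLuc luciferase and a cell-permeant prosubstrate, preincubated 5 h at 37 C/5% CO2, then pin-dosed with compounds in DMSO. Nonlytic luminescence from viable cells was read at each time point.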

[4] = qHTS RealTime-Glo MT Cell Viability Assay in HEK293 cells - 24 hour (AID 1224886); further: nearly all actives have a fitted effect of over 50% in size; further: potency means the concentration at half of the fitted maximal effect
Summary of the method: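 HEK293 cells were seeded at 600 cells/well together with NanoLuc luciferase and cell-permeant prosubstrate, preincubated 5 h at 37 C/5% CO2, then given compound in DMSO by pintool. Luminescence from viable-cell prosubstrate reduction was read repeatedly over 40 h.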

[5] = qHTS RealTime-Glo MT Cell Viability Assay in HEK293 cells - 8 hour (AID 1224887); further: nearly all actives have a fitted effect of over 50% in size; further: potency means the concentration at half of the fitted maximal effect
Summary of the method: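 600 cells/well were plated with the nonlytic NanoLuc/prosubstrate reagent, pre-incubated 5 h, then given 23 nL of compound in DMSO. Incubation at 37 C for 40 h, with luminescence from viable-cell-reduced substrate read repeatedly from 0 h.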

[6] = A CellTox Green Cytotoxicity Assay to monitor cytotoxicity in HEK293 cells - 16 hour (AID 1224888); further: nearly all actives have a fitted effect of over 35% in size; further: potency means the concentration at half of the fitted maximal effect
Summary of the method: as §2

[7] = qHTS RealTime-Glo MT Cell Viability Assay in HepG2 cells - 0 hour (AID 1224889); further: nearly all actives have a fitted effect of over 50% in size
Summary of the method: as §3

[8] = A CellTox Green Cytotoxicity Assay to monitor cytotoxicity in HepG2 cells - 8 hour (AID 1224890); further: nearly all actives have a fitted effect of over 45% in size; further: potency means the concentration at half of the fitted maximal effect
Summary of the method: as §1

[9] = A CellTox Green Cytotoxicity Assay to monitor cytotoxicity in HepG2 cells - 32 hour (AID 1224883); further: nearly all actives have a fitted effect of over 50% in size; further: potency means the concentration at half of the fitted maximal effect
Summary of the method: as §1

[10] = qHTS assay to identify small molecule antagonists of the estrogen receptor alpha (ER-alpha) signaling pathway using the BG1 cell line in the presence of 0.1 nM 17-beta-estradiol - cell viability counter screen (AID 1259241); further: nearly all actives have a fitted effect of over 40% in size; further: potency means the concentration at half of the fitted maximal effect
Summary of the method: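 VM7Luc4E2, 4,000 cells/well, phenol red-free medium + 10% charcoal-stripped FBS; 24 hr plating; cpd + 0.1 nM E2 final, 22 hr 37C/5% CO2; CellTiter-Fluor 30 min, fluorescence.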

Measured: Potency

CCCCCCS
inactive: [1] | [2] | [3] | [4] | [5] | [6] | [7] | [8]

Cc1oc(-c2ccccc2)nc1CCOc1ccc(C[C@H](Nc2ccccc2C(=O)c2ccccc2)C(=O)O)cc1
inactive: [1] | [2] | [3] | [4] | [5] | [6] | [7]

S=P(N1CC1)(N1CC1)N1CC1
inactive: [1] | [9] | [3] | [5] | [6] | [7] | [8] | [10]

O[C@@H](c1cc(C(F)(F)F)nc2c(C(F)(F)F)cccc12)[C@H]1CCCCN1
active: [9] 19 µM | [3] 21.3 µM | [4] 7.56 µM | [5] 7.56 µM
inactive: [1] | [10]

CCCCCCCCCCOCC(O)CN (centres undefined)
active: [9] 13.4 µM | [3] 16.9 µM | [4] 23.9 µM | [5] 23.9 µM | [6] 26.8 µM | [8] 26.8 µM
inactive: [1] | [10]

CCCCCCCC(=O)OCC
inactive: [1] | [9] | [2] | [5] | [6] | [10]

C[C@@]12C(=O)OC(=O)[C@]1(C)C1CCC2O1
inactive: [1] | [2] | [6] | [7]
active: [9] 9.52 µM

NC1(c2ccc(-c3nc4ccn5c(=O)[nH]nc5c4cc3-c3ccccc3)cc2)CCC1
active: [9] 26.8 µM | [3] 23.9 µM | [4] 3.01 µM
inactive: [1] | [7] | [8]

CNCC[C@H](Oc1cccc2ccccc12)c1cccs1
active: [9] 19 µM | [3] 23.9 µM | [4] 23.9 µM
inactive: [1] | [10]

CN1CCN(C2Cc3ccccc3Sc3ccc(Cl)cc32)CC1 (centres undefined)
inactive: [1] | [7] | [10]
active: [9] 23.9 µM | [2] 19 µM | [6] 21.3 µM

CCCCCCCCCCCCN(CCO)CCO
active: [9] 17.3 µM | [4] 43.5 µM
inactive: [1]

CCCCCCOc1cc(C)c(O)c(C)c1C
inactive: [1] | [7] | [10]
active: [9] 24.8 µM | [4] 15.7 µM | [6] 44.2 µM | [8] 35.1 µM

CCCCCCCCCCCCCc1ccccc1
inactive: [1] | [9] | [2] | [6] | [8] | [10]

CN(C)CCOC(c1ccccc1)c1ccccc1 (tested in a mixture with another compound)
inactive: [1] | [2] | [3] | [4] | [5] | [6] | [7] | [8]

CS(C)(=O)=O
inactive: [1] | [9] | [3] | [4] | [5] | [7] | [8] | [10]

C[Si](C)(C)Cl
inactive: [1] | [2] | [3] | [4] | [5] | [6] | [7] | [8] | [10]

CO[Si](CCC1CCC2OC2C1)(OC)OC (centres undefined)
inactive: [1] | [2] | [3] | [4] | [5] | [6] | [8] | [10]

c1cc[nH]c1
inactive: [1] | [2] | [3] | [5] | [6] | [7] | [8] | [10]

O=C[C@H](O)[C@H](O)[C@H](O)CO
inactive: [1] | [2] | [3] | [4] | [5] | [8]

Cc1cccc(Br)c1
inactive: [1] | [2] | [3] | [5] | [6] | [8] | [10]

CCCCCCC(C)OC(=O)COc1nc(F)c(Cl)c(N)c1Cl (centres undefined)
inactive: [1] | [2] | [3] | [6] | [7] | [8] | [10]

c1ccc(Sc2ccccc2)cc1
inactive: [1] | [2] | [3] | [5] | [6] | [7] | [8] | [10]

CC(C)N=C(N)/N=C(\N)Nc1ccc(Cl)cc1
inactive: [1] | [2] | [3] | [6] | [8] | [10]
active: [4] 23.9 µM

Cc1cc(Nc2ccc(O)cc2)ccc1N
active: [3] 48.8 µM | [4] 24.4 µM | [5] 21.8 µM | [10] 27.2 µM
inactive: [1] | [2] | [6] | [8]

CN1[C@@H]2CC[C@@H]1CC(OC(=O)C(CO)c1ccccc1)C2 (some centres undefined)
inactive: [1] | [2] | [3] | [4] | [5] | [7] | [8] | [10]

NC(=O)C(=O)N/N=C/c1ccc([N+](=O)[O-])o1
inactive: [1] | [2] | [3] | [4] | [7] | [8] | [10]

CCCC(CC)CCCCCCCN (centres undefined)
active: [2] 50.2 µM | [4] 56.3 µM
inactive: [1] | [3] | [8] | [10]

O=C(O)Cc1ccc(OCCNC[C@H](O)c2ccccc2)cc1
inactive: [1] | [2] | [3] | [5] | [6] | [8]

CCN(CC)CCSC(=O)C(c1ccccc1)c1ccccc1
inactive: [1] | [2] | [3] | [4] | [5] | [7] | [10]
